Screening results (PubChem BioAssay)
Shown are actives, neighbours in structure and some others; about 32% of the full set was active somewhere.
CYP2C9 activ: CYP2C9 (human) activation. P11712. recombinant CYP2C9, luciferin-H conversion, luminescence; active compounds read high; factor 1 = untreated enzyme, 0 = blocked. activation factor at 5 µM. 1.4% of 96,000 active;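 active = activation factor of 2 or more for CYP2C9 at a 5 µM dose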;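 also: 0 = sulfaphenazole-blocked wells and 1 = vehicle-only wells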
PostGolgi yeast: growth inhibition of a yeast mutant, post-Golgi transport screen; inhibition, % at 10 µM; AID 739; 0.9% of 98,000 active; post-Golgi transport phenotypic cell assay;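 also: yeast cells grown in 1536-well plates; yeast grown about 18 h at 30C before absorbance read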
CYP2C9 inhib: blocks human cytochrome P450 2C9. AID 777. inhibition, % at 5 µM. CYP2C9 Supersomes, luciferin-H conversion, luminescence. P11712. 20% of 96,000 active;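 active = blocking of liver enzyme CYP2C9 beyond about 50% at 5 µM, limit read from the data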
CYP2C19 inhib: blocks human cytochrome P450 2C19; CYP2C19 Supersomes, luciferin-H EGE luminescence, 30 min; inhibition, % at 5 µM; 21% of 96,000 active; AID 778;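 active = CYP2C19 inhibition above a set limit at 5 µM in the primary screen, cut at about 50% in these data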;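 also: plate controls were negative control wells for no effect and 2.5 mM tranylcypromine positive control for full effect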
Target sequence (P33261 whole entry, looked up): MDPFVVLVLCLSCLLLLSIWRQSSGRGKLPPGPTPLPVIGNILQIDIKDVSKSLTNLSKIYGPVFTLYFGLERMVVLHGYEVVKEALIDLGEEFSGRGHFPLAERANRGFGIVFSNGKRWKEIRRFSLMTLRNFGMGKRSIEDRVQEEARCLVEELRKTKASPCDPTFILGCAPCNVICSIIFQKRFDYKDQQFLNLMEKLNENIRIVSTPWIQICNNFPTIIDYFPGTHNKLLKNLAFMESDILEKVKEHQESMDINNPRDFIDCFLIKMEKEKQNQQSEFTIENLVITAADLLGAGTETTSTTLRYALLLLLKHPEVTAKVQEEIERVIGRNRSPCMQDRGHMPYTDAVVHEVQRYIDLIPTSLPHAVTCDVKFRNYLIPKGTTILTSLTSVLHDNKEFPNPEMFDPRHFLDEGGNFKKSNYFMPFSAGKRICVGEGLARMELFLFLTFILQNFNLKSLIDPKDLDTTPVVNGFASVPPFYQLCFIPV
PostGolgi ctrl: inhibits growth of the yeast control strain | efflux-deficient yeast background strain, growth absorbance A615, 16 h | inhibition, % at 10 µM | 5% of 98,000 active
CYP2C19 activ: cytochrome P450 2C19 (human) activation; 96,000 tested, under 10 active; activation factor at 5 µM; P33261; recombinant CYP2C19, luciferin-H EGE luminescence; active compounds read high; 0 = fully inhibited enzyme, 1 = untreated enzyme;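 active = activation factor of at least 2 at 5 µM in the primary screen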;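 also: 0 = wells with 2.5 mM tranylcypromine and 1 = vehicle-only wells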
* hit, by the source's call; · = no result shown. Rule as the data show it, unless noted: active = inhibition above about 30%; inactive = the rest.

SMILES	CYP2C9 activ	PostGolgi yeast	CYP2C9 inhib	CYP2C19 inhib	PostGolgi ctrl	CYP2C19 activ
CCOC(=O)N1CCN(Cc2nc(N)nc(Nc3ccc(Oc4ccccc4)cc3)n2)CC1	0.2	10.8	80.7*	28.5	-7.6	0.7
C=CCC(C=C)S(=O)(=O)c1ccc(C)cc1 (stereo unspecified)	0.9	-3.4	14.1	86.7*	9.9	0.1
COc1cc(OC)cc(C(=O)n2cnnc2N)c1	1	11.6	3.2	10.6	5.9	0.9
CCOC(=O)C1=C(CSc2nc(CC)c(C)cc2C#N)OC(N)=C(C#N)C1c1ccccc1 (stereo unspecified)	0.3	-6.4	68.2*	48.7	2.1	0.5
O=C(CCS(=O)(=O)c1cccc2nonc12)NCCc1ccccc1	1	11.6	2.8	52.9*	5.1	0.5
Nc1cccc2c1C(=O)N(C(=O)c1ccc(Cl)c(S(=O)(=O)N3CCCCCC3)c1)C2=O	0.9	3.3	11.2	3.6	4.5	1
CC(C)c1ccccc1NC(=O)c1cccc(NC(=O)c2ccccc2)c1	0.3	-5.2	69.3*	22.4	7.6	0.8
CCOc1ccccc1C(=O)N1c2ccccc2Sc2ccccc21	0	24.1	98.5*	87.3*	41.8*	0.1
Cc1ccc(NC(=O)NC2CCCN2S(=O)(=O)c2ccc(Cl)cc2)cc1 (stereo unspecified)	0.1	-7.7	86.9*	72.6*	33.2*	0.3
COc1cc(/C=N/NC(=O)Nc2cccc3nsnc23)cc(OC)c1OC	0.4	16.4	55.9*	5.4	0.8	0.9
CCOC(=O)N1CCN(C(=O)CS(=O)(=O)c2cn(Cc3ccccc3Cl)c3ccccc23)CC1	0.7	-11.6	30.4	14.4	15.1	0.9
Cn1c(C(N)=O)cnc1Sc1ncc(C(F)(F)F)cc1Cl	1.7	0.8	-74.3	2.5	14.7	1
COc1cc(/C=N/NC(=O)C2c3ccccc3Oc3ccccc32)ccc1O	0.5	-11.8	52.7*	8.4	6.2	0.9
CC(SC1CCCC1)C(=O)Nc1ccnn1C(C)C (stereo unspecified)	1	23.0	3.5	4.1	-10.2	1
CCOC(=O)c1c(C)nc2sc3c(=O)n(-c4ccc(C(C)=O)cc4)nnc3c2c1-c1ccc(OC)cc1	0.5	-6.7	48.5	59.1*	9.4	0.4
COc1ccc(S(=O)(=O)Nc2cc(C(=O)NC3CCCCCC3)ccc2N2CCOCC2)cc1	0.5	4.1	52.5*	48.8	13.4	0.5
CCCc1nc2ccccc2n1CCOc1ccccc1	0.7	7.9	34.3	61.2*	9.3	0.4
Cc1nc2c(C(=O)O)cnn2c(C)c1Cc1ccccc1F	1.2	0.8	-19.2	-9.1	6.4	1.1
CCc1ccc(NC(=O)c2noc3c2CCc2ccccc2-3)cc1	2.1*	27.9	-112.1	4.3	-5.4	1
COc1c(C)cccc1C(=O)Nc1ccc(CN2CCOCC2)cc1	1.1	2.6	-12.8	32.8	6.8	0.7
Cc1ccccc1Nc1nc(CSc2nnnn2-c2ccccc2)cs1	0.5	-11.1	50.6*	93.7*	4.2	0.1
CCCSC1=C(C#N)C(c2ccc(OC)cc2)C2=C(CC(C)(C)CC2=O)N1 (stereo unspecified)	0.8	2.5	16.4	12.6	6.0	0.9
COc1ccc(CCN(C(=O)c2ccc(F)cc2)C2=CC3CCC(C2)N3C)cc1OC (stereo unspecified)	1	·	-0.1	0.9	·	1
CCN1CCN(S(=O)(=O)c2cc(OC)ccc2OC)CC1	1.2	9.1	-17.6	12.6	1.1	0.9
COc1ccc(C(=O)c2ccccc2)c(O)c1	0.8	-6.0	24.2	85.9*	-1.1	0.1
SMILES	CYP2C9 activ	PostGolgi yeast	CYP2C9 inhib	CYP2C19 inhib	PostGolgi ctrl	CYP2C19 activ
O=[N+]([O-])c1nn(-c2ccc3c(c2)OCCO3)n(O)c1=NCCCO	0.9	0.2	12.8	1.5	14.7	1
COc1ccc(CNC(=O)c2cccc(N(C)C)c2)cc1	1.5	-10.8	-46.0	38.4	14.8	0.6
O=C1C2C3C=CC(C3)C2C(=O)N1c1n[nH]c(CCc2ccccc2)n1 (stereo unspecified)	1	-1.5	2.1	-1.7	10.2	1
COc1ccc(S(=O)(=O)N(CC(=O)N2CCOCC2)c2cc(Cl)ccc2OC)cc1OC	0.7	1.6	32.8	10.1	4.5	0.9
Cn1c(=O)cc(OCC(=O)Nc2ccccn2)c2ccccc21	0.7	-1.9	34.6	52.6*	9.9	0.5
CSCCC(NC(=O)OC(C)(C)C)C(=O)NC(C(=O)NC(CC(C)C)C(N)=O)C(C)C (stereo unspecified)	1	25.6	1.1	-10.7	10.2	1.1
CSc1ccc(/C=N/n2nnnc2N)cc1	1	7.8	-2.2	26.6	1.0	0.7
CN(C)c1nc(N)nc(Cn2ccnc2)n1	1.1	-0.9	-5.9	54.0*	16.7	0.5
CCCCOC(=O)c1ccc(NC(=O)c2ocnc2C)cc1	0.6	9.3	40.8	24.1	11.6	0.8
COc1ccccc1-c1cc(C(=O)NCc2ccc(F)cc2)no1	3*	3.9	-199.5	20.9	58.7*	0.8
O=S(=O)(c1ccc2ccccc2c1)N1CCN(S(=O)(=O)N2CCCCC2)CC1	1.3	2.7	-27.1	3.8	-0.8	1
N=c1oc2ccc3ccccc3c2cc1-c1nnc2n1CCCCC2	2.1*	1.1	-114.9	23.7	20.1	0.8
CC/C(=C\C(=O)c1cccnc1)Nc1ccc(C)c(C)c1	0.4	-3.1	57.6*	71.1*	10.4	0.3
C#CCOC(=O)c1ccccc1C(=O)n1nnc2ccccc21	0.3	4.8	66.1*	88.0*	9.9	0.1
COc1ccc(N=C2SC(C(N)=O)CC(=O)N2CCc2ccc(OC)c(OC)c2)cc1 (stereo unspecified)	0.8	16.2	22.1	63.9*	0.7	0.4
CCC(C)(C)n1nnnc1C(c1cc2ccc(OC)cc2[nH]c1=O)N1CCc2ccccc2C1 (stereo unspecified)	0.3	-1.6	72.9*	17.6	9.7	0.8
Cn1c(SCc2ccc(Cl)cc2)nc(C(F)(F)F)cc1=O	1	-0.5	-3.2	6.5	-1.6	0.9
Cc1cccc(CSC2=NCCN2C(=O)c2ccco2)c1	1	-9.4	-2.2	41.7	-0.5	0.6
Cc1ccc(C)c2[nH]c(=O)c(CN(CC3CCCO3)S(=O)(=O)c3ccc4c(c3)OCCO4)cc12 (stereo unspecified)	0.4	14.3	60.9*	21.3	2.6	0.8
Nc1nc(SCC(=O)OCc2ccccc2)[nH]c(=O)c1NC(=O)c1ccco1	1.1	-4.0	-12.6	-21.4	-4.5	1.2
CCOC(=O)N1CCN(C(=O)c2oc3ccc(S(=O)(=O)N4CC(C)CC(C)C4)cc3c2C)CC1 (stereo unspecified)	0.5	7.3	51.3*	60.8*	10.2	0.4
O=C(c1cc(-c2ccc(Cl)cc2)on1)N1CCOCC1	1	-2.9	3.8	7.1	26.3	0.9
CC(O)c1nc2ccccc2n1Cc1nnc(-c2ccc(Cl)cc2)o1 (stereo unspecified)	0.7	-2.9	33.8	66.4*	5.6	0.3
COc1cc(CNc2ccc3[nH]c(=O)[nH]c3c2)cc(Cl)c1OCC(=O)NC(C)(C)C	0.3	4.0	71.4*	81.4*	3.0	0.2
O=[N+]([O-])c1ccc(N2CCN(S(=O)(=O)Cc3ccccc3)CC2)cc1N1CCOCC1	0.5	25.1	53.4*	56.4*	16.5	0.4
